# From PubChem
# pS6 MEF inh: inhibitors of mTORC1 signaling in Tsc2-/- p53-/- MEF cells; Tsc2-/- p53-/- MEF, phospho-rpS6 immunofluorescence/PI, 24 h; Potency, µM (series often up to 38.3 µM), inactives show at the highest dose activity change, negative = inhibition, most hits filed as inhibitors; 44,000 tested, 0.78% active; AID 493208;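 also: potency is read from the fitted curve at half-maximal effect; plate controls were DMSO for no effect and rapamycin for full effect; nearly all actives have a fitted effect of over 50% in size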
#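 Immunofluorescence of rpS6 phosphorylation in Tsc2-/-, p53-/- MEFs after 24 h compound exposure, normalized to propidium iodide signal. Activity is expressed as % positive cells, thresholded with 7.5 nM rapamycin.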
# S16 viability: cytotoxicity in S16 Pmp22-F2sN Schwann cells | 43,000 tested, 0.48% active | AID 1508642 | Potency, µM (top dose mostly 57.5 µM), inactives show top-dose activity change, negative = cytotoxicity, actives largely listed as cytotoxic | S16 Pmp22-F2sN Schwann cells viability, CellTiter-Glo, 24 h; also: potency is read from the fitted curve at half-maximal effect; % is scaled to controls: 0 for no effect and ±100 for the full control effect; nearly all actives have a fitted effect of over 65% in size
#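 S16 Schwann cells carrying the Pmp22-F2sN reporter, seeded in 1536-well format, were exposed to library compounds for 24 h at 37C. Viability was read as CellTiter-Glo luminescence after 15 min at room temperature.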
# OvCa metastasis: blocks SKOV3ip1 adhesion and invasion in omental model | SKOV3ip1-GFP adhesion/invasion on 3D omental model, fluorescence | Potency, µM (series often up to 45.8 µM), inactives show at the top dose activity change, negative = inhibition, usual class: inhibitors | 46,000 tested, 0.1% active | AID 1963576;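 also: potency is read from the fitted curve at half-maximal effect; plate controls were DMSO wells for no effect and tomatine positive control wells for full effect; nearly all actives have a fitted effect of over 65% in size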
#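 qHTS, 4-pt dose (0.36-46 umol/L); SKOV3ip1-GFP, 1,200 cells/well, no FBS; primary omental fibroblast/mesothelial co-culture 48 h pre-grown; 2 h RT + 16 h 37 C; PBS wash, 4% PFA; GFP count 488/509 nm.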
# p53null 39C tox: selectivity test: cytotoxicity in p53 null cells, nonpermissive temperature; H1299 p53-null (neo) cells, 39C, ATPlite viability, 24 h; Potency, µM (series often up to 46.1 µM), inactives show at the top dose activity, negative = cell killing, usual class: cytotoxic; 55,000 tested, 0.97% active;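 also: potency is read from the fitted curve at half-maximal effect; 0% = DMSO only and -100% = full killing by 100 µM tamoxifen; nearly all actives have a fitted effect of over 50% in size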
#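 ATP-luminescence viability readout (ATPlite, 20 min RT) after 24 hr compound treatment at 39C of H1299-neo or H1299-p53A138V cells; titration up to 46 uM; normalized to DMSO and 100 uM tamoxifen; Hill-fit AC50.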
# p53null 32C kill: selectivity test: cytotoxicity in p53 null cells, permissive temperature. 55,000 tested, 0.62% active. AID 903. H1299-neo p53 null cells, ATP luminescence, 24 h, 32C. Potency, µM (series often up to 46.1 µM), inactives show at the top dose activity change, negative = cytotoxicity, actives largely listed as cytotoxic;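 also: potency is read from the fitted curve at half-maximal effect; 0% = DMSO only and -100% = full killing by 100 µM tamoxifen; nearly all actives have a fitted effect of over 55% in size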
#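 Luminescent ATP readout gave cell viability of p53-null H1299-neo cells after a 24 h compound exposure at the permissive 32C. Titrations ran up to 46 uM, and AC50s were fitted with the standard Hill equation.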
# PMP22 txn prim: modulates PMP22 transcription in S16 Schwann cells | S16 Pmp22-F2sN Schwann cells, FLuc/NLuc coincidence luminescence, 24 h | Potency, µM (top dose mostly 57.5 µM), for inactives: top-dose activity change, negative = inhibition, most hits filed as inhibitors | 43,000 tested, 2% active | AID 1508649; active = clear falling dose curves in both reporters; inconclusive = both reporters move, but less clearly or upward; inactive = either reporter flat; the % is the NLuc reporter signal; also: potency is read from the fitted curve at half-maximal effect; % is scaled to controls: 0 for no effect and ±100 for the full control effect
#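 Luminescent read-out of sequential FLuc and NLuc signals from a reporter embedded in the Pmp22 3' UTR of S16 Schwann cells, taken after 24 h compound exposure at 37C; compounds reducing both signals score as inhibitors of expression.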
# NLuc sat counter: inhibits NanoLuc at saturating substrate, PMP22 counter-screen; 690 tested, 4% active; Secreted NLuc enzyme (filtered S16 cell medium), Nano-Glo luminescence; Potency, µM (titrated, usually from 57.5 µM), for inactives: at the highest dose activity change, negative = inhibition, usual class: inhibitors; AID 1508638; shares compounds with PMP22 txn prim; also: potency is read from the fitted curve at half-maximal effect; % is scaled to controls: 0 for no effect and ±100 for the full control effect
# NLuc Km counter: counter-screen for PMP22 expression modulators: NanoLuc inhibition at Km. secreted NLuc enzyme, coelenterazine luminescence, Km conditions. 690 tested, 5% active. Potency, µM (doses to about 57.5 µM), inactives show top-dose activity change, negative = inhibition, usual class: inhibitors. shares compounds with PMP22 txn prim; also: potency is read from the fitted curve at half-maximal effect; % is scaled to controls: 0 for no effect and ±100 for the full control effect
# FLuc counter: firefly luciferase enzyme inhibition artifact for PMP22 screen; 690 tested, under 10 active; Potency, µM (top dose mostly 57.5 µM), for the others: at the highest dose activity, negative = inhibition, hits mostly inhibitors; shares compounds with PMP22 txn prim; purified P. pyralis FLuc, luminescence, 10 min; also: % of control where 0% means no effect
# Target sequence (P08659 whole entry, looked up): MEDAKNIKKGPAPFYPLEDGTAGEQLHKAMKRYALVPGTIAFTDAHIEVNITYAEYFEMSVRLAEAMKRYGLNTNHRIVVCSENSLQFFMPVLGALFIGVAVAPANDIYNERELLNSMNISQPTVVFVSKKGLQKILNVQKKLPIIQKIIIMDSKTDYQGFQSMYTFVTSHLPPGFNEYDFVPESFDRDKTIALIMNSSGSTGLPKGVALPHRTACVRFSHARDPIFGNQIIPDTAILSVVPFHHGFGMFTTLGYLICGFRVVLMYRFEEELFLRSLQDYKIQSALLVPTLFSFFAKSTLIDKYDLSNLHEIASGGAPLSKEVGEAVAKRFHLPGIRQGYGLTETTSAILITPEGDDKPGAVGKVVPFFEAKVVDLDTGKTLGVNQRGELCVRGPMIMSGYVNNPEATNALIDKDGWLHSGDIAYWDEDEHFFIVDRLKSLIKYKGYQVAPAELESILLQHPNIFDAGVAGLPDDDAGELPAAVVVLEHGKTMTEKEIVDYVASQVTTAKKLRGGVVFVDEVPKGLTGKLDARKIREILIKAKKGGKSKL
# S16 viab conf: confirmation of cytotoxicity in S16 Pmp22-F2sN Schwann cells (luciferase reporters placed in the Pmp22 gene); shares compounds with PMP22 txn prim; S16 Schwann cells viability, CellTiter-Glo ATP luminescence, 24 h; Potency, µM (doses to about 57.5 µM), for the others: top-dose activity change, negative = viability loss, usual class: cytotoxic; 690 tested, 7% active; AID 1508641; also: potency is read from the fitted curve at half-maximal effect; % is scaled to controls: 0 for no effect and ±100 for the full control effect
# PMP22 txn cnf: confirmation of modulators of PMP22 gene transcription in S16 cells. 690 tested, 22% active. Potency, µM (series often up to 57.5 µM), inactives show top-dose activity change, negative = inhibition, hits mostly inhibitors. S16 Schwann cells Pmp22-F2sN, dual luciferase, 24 h. shares compounds with PMP22 txn prim; active = clear falling dose curves in both reporters; inconclusive = both reporters move, but less clearly or upward; inactive = either reporter flat; the % is the FLuc reporter signal; also: potency is read from the fitted curve at half-maximal effect
# PMP22 HiBiT cnf: confirmation of modulators of rat PMP22 protein expression; shares compounds with PMP22 txn prim; S16 Schwann cells Pmp22-HiBiT, luminescence, 48 h; Potency, µM (highest dose often 27.9 µM), without a hit: at the highest dose activity change, negative = inhibition, actives largely listed as inhibitors; 95 tested, under 10 active; AID 1508647
# Target sequence (P25094 whole entry, looked up): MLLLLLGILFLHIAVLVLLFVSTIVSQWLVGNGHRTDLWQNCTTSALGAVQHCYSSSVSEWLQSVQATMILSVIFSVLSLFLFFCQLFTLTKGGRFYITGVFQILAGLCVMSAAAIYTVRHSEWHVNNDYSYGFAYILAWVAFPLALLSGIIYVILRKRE
# * marks the source's active call; other numbers are inactive results; i = inactive; ? = inconclusive; · = no result shown. In the library only some 3.1% were active in any assay of this set; here they are far more common. Unless noted, calls follow the shape of the dose curve; as a rule, active = well fitted curve in the direction sought with a large enough effect; inconclusive = small, poorly fitted or top-dose-only effect, or another doubt; inactive = no such curve, though single readings can be large; an effect the other way counts as inactive or inconclusive.
SMILES,pS6 MEF inh,S16 viability,OvCa metastasis,p53null 39C tox,p53null 32C kill,PMP22 txn prim,NLuc sat counter,NLuc Km counter,FLuc counter,S16 viab conf,PMP22 txn cnf,others
Cc1cccn2c(=O)c3cc(C#N)c(=O)n(-c4nnc(SCc5ccc(F)cc5)s4)c3nc12,-5%,?,2%,-24%,-14%,10µM*,-7%,-2%,11%,8%,-28%,
COc1cc2nccc(Oc3ccc(NC(=O)NC4CC4)c(Cl)c3)c2cc1C(N)=O,·,·,-1%,·,·,·,·,·,·,·,·,
CCCc1nnc(NC(=O)c2nc(SCC)ncc2Cl)s1,-5%,0%,-3%,7%,-2%,8%,·,·,·,·,·,
CC[C@H]1OC(=O)[C@H](C)[C@@H](O[C@H]2C[C@@](C)(OC)[C@@H](O)[C@H](C)O2)[C@H](C)[C@@H](O[C@@H]2O[C@H](C)C[C@H](N(C)C)[C@H]2O)[C@](C)(O)C[C@H](C)C(=NOCOCCOC)[C@H](C)[C@@H](O)[C@]1(C)O,·,·,-16%,·,·,·,·,·,·,·,·,
Cc1cccc(CNC(=O)c2cnc3sc(N4CCCCCC4)nn3c2=O)c1,-3%,4%,i,26%,-14%,?,-1%,4%,3%,23%,-5%,
CC(=O)N1c2ccc(S(=O)(=O)NCC3CCC(C(=O)Nc4cc(C)ccc4C)CC3)cc2CC1C (configuration not stated),-20%,?,-22%,-8%,1%,?,-15%,2%,4%,-24%,-47%,
Cc1ccc(C)c(NC(=O)C2CCCN(S(=O)(=O)c3c(C)noc3/C=C/N(C)C)C2)c1 (configuration not stated),-26%,3%,-17%,23%,43%,?,?,?,3%,-6%,-5%,
Cc1ccc(/C=N/NC(=O)c2ccccc2Oc2ccccc2)o1,·,·,5%,·,·,·,·,·,·,·,·,
N#Cc1ccc(NS(=O)(=O)c2ccc(-c3cnc(C4CC4)o3)cc2)cc1,12%,?,i,-6%,-8%,?,·,·,·,·,·,
CC(C)COc1ccccc1C1CC(=O)Nc2cc3c(cc21)OCO3 (configuration not stated),?,-14%,i,?,52%,8.4µM*,?,?,-15%,-23%,?,
CCCN1CCN(CCCNC(=O)Cn2c(-c3cccs3)cc3cc(Cl)ccc32)CC1,0%,?,?,-3%,-1%,11µM*,1%,-3%,2%,?,?,
Cc1ccc(Cn2c(C)c3cnn(CC(=O)N4CCN(c5cc(C)ccc5C)CC4)c(=O)c3c2C)cc1,-5%,-16%,i,9%,55%,12µM*,-6%,15%,8%,-13%,-15%,
Cc1ccc(CN2C(=O)C(O)(c3c(C)[nH]c4ccccc34)c3ccccc32)cc1 (configuration not stated),?,5%,i,2%,30%,8.2µM*,?,?,3%,8%,17µM*,PMP22 HiBiT cnf=-9%
CC(=O)Nc1ccc(NC(=O)CCc2c(C)nc3c(c(C)nn3-c3ccccc3)c2C)cc1,-2%,-7%,-7%,?,0%,-7%,·,·,·,·,·,
O=c1[nH]c(=O)n([C@H]2C[C@@H](O)[C@@H](CO)O2)cc1C(F)(F)F,·,·,-2%,·,·,·,·,·,·,·,·,
Cc1ccc(CNC(=O)Cn2c(=O)n(Cc3ccccc3)c(=O)c3sc4ccccc4c32)cc1,1%,4%,32%,-7%,-2%,13µM*,-1%,7%,9%,-20%,19µM*,
COc1ccc(N2CCN(C(=O)c3ccc4c(c3)N(Cc3ccc(F)cc3)C(=O)c3ccccc3S4=O)CC2)cc1 (configuration not stated),-8%,15%,19%,?,1%,?,0.15µM*,0.12µM*,1%,-2%,-17%,
Cc1ccc(S(=O)(=O)NCCc2nnc3ccc(SCc4ccccc4C)nn23)cc1,3%,-1%,-1%,16µM*,5%,-28%,·,·,·,·,·,
CCOC(=O)c1c(S(=O)(=O)N2CCCC(C(=O)N3CCN(c4cccc(C)c4C)CC3)C2)c(C)n(C)c1C (configuration not stated),-2%,-21%,i,92%,11%,17µM*,?,?,4%,-8%,-23%,
CCOC(=O)c1ccccc1NC(=O)Cn1c(=O)n(Cc2ccccc2)c(=O)c2c(C)c(C)sc21,?,-7%,-1%,12%,7%,18µM*,-10%,-4%,10%,6%,18%,
Cc1c(C(=O)Nc2ccccc2Br)oc2ccc(S(=O)(=O)N3CCCCC3)cc12,10%,3%,7%,6%,-9%,?,-1%,8%,3%,-7%,?,
CCOC(=O)[C@@H](N)CCC(=O)N[C@@H](CSCc1ccccc1)C(=O)N[C@@H](C(=O)OCC)c1ccccc1,·,·,4%,·,·,·,·,·,·,·,·,
Cc1cccc(CCNc2ncnc3onc(-c4ccc(Cl)cc4)c23)c1,1%,-19%,i,16%,16%,19µM*,-1%,-1%,-6%,?,?,
COc1cccc2cc(-c3nc(C4CCC(C(=O)O)CC4)n4ncnc(N)c34)[nH]c12 (configuration not stated),·,·,-11%,·,·,·,·,·,·,·,·,
Cc1cc(Nc2cccc(Br)c2)n2c(nc3ccccc32)c1C#N,-5%,?,i,-25%,-17%,9µM*,-18%,?,7%,10%,?,
COc1ccccc1Nc1nn2c(=O)c3ccc(C(=O)Nc4ccc(F)cc4)cc3nc2s1,-19%,21%,7%,12%,-1%,3µM*,-3%,4%,-17%,14µM*,5.8µM*,PMP22 HiBiT cnf=?
